Test results: PubChem BioAssay (NCI)
Compounds without any hit were thinned out: in the full panel of roughly 79,000, 15% have a hit. Calls of active or inactive are those of the source. Cut-off read from the data, not from the text of the source: active = growth inhibition above about 70%; inactive = the rest.

Assays:
[1] = NCI Yeast Anticancer Drug Screen. Data for the rad52 strain (AID 147);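 note: 0% = growth of vehicle-treated control cultures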; conditions: S. cerevisiae rad52 mutant growth inhibition, hits give high values
Outline: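 Measured: yeast growth inhibition. System: strain with a defined DNA damage repair alteration. Reference: vehicle-treated control cultures.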

[2] = NCI Yeast Anticancer Drug Screen. Data for the wt1 strain (AID 149);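 note: 0% = growth of vehicle-treated wt1 cultures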; conditions: S. cerevisiae wt1 strain (SPY 50644) growth inhibition, hits give high values
Outline: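 The wt1 strain was treated with compounds, and growth was compared with vehicle-treated cultures to give inhibition.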

[3] = NCI Yeast Anticancer Drug Screen. Data for the rad50EPP+ strain (AID 151);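 note: 0% = growth of vehicle-treated control cultures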; conditions: S. cerevisiae rad50 mutant strain, hits give high values
Outline: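 One strain with a rad50 alteration (rad50EPP+) was compound-treated, its growth then compared to that of vehicle controls.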

[4] = NCI Yeast Anticancer Drug Screen. Data for the mgt1 strain (AID 153); conditions: S. cerevisiae mgt1 mutant growth inhibition, hits give high values
Outline: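 After exposure of the mgt1 yeast mutant to compound, growth was measured and reported as inhibition compared with vehicle controls.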

[5] = NCI Yeast Anticancer Drug Screen. Data for the rad50 strain (AID 155);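 note: 0% = growth of vehicle-only cultures of the same strain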; conditions: S. cerevisiae rad50 strain growth inhibition, hits give high values
Outline: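 Cells are treated with compound, grown, and their growth is then scored against vehicle-only cultures of the same repair-deficient yeast strain.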

[6] = NCI Yeast Anticancer Drug Screen. Data for the rad14 strain (AID 159);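 note: 0% = growth of vehicle-treated control cultures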; conditions: S. cerevisiae rad14 strain growth inhibition, hits give high values
Outline: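 Readout: yeast growth inhibition, referenced to vehicle-only cultures. Strain bears a defined alteration in DNA damage repair.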

[7] = NCI Yeast Anticancer Drug Screen. Data for the sgs1 mgt1 strain (AID 161);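 note: 0% = growth of cultures given vehicle only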; conditions: S. cerevisiae sgs1 mgt1 strain, hits give high values
Outline: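 Genetically altered yeast, compound exposure, growth inhibition relative to vehicle.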

[8] = NCI Yeast Anticancer Drug Screen. Data for the CLN2oe strain (AID 163);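 note: 0% = growth of vehicle-only control cultures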; conditions: S. cerevisiae CLN2oe strain, hits give high values
Outline: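 Here, growth inhibition in a cell-cycle-altered yeast strain after compound exposure was quantified against vehicle control growth.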

[9] = NCI Yeast Anticancer Drug Screen. Data for the cln2 rad14 strain (AID 165);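 note: 0% = growth equal to vehicle treated cultures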; conditions: S. cerevisiae cln2 rad14 strain, hits give high values
Outline: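 Growth of compound-exposed yeast (cln2 rad14 genotype) measured and expressed as inhibition relative to vehicle.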

[10] = NCI Yeast Anticancer Drug Screen. Data for the bub3 strain (AID 167); conditions: S. cerevisiae bub3 mutant strain, hits give high values
Outline: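 Part of a panel of yeast mutants defective in DNA damage repair or cell cycle regulation. Each strain is grown with compound, and inhibition is calculated relative to solvent-treated cultures.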

[11] = NCI Yeast Anticancer Drug Screen. Data for the wt2 strain (AID 169);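 note: 0% = growth of vehicle-treated yeast cultures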; conditions: S. cerevisiae wt2 strain growth inhibition, hits give high values
Outline: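 Genetically defined yeast strains from a DNA-repair/cell-cycle panel were used. Compound-exposed yeast growth was measured, and the inhibition was calculated relative to vehicle treatment.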

[12] = NCI Yeast Anticancer Drug Screen. Data for the mlh1 strain (AID 171);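 note: 0% = growth of vehicle-treated control cultures of the same strain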; conditions: S. cerevisiae mlh1 strain growth inhibition, hits give high values
Outline: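 Here the genetically defined yeast mutant is grown with each compound, and the extent to which its growth falls below that of vehicle-exposed cells is reported.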

[13] = NCI Yeast Anticancer Drug Screen. Data for the sgs1 strain (AID 173);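 note: 0% = growth of vehicle-only control cultures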; conditions: S. cerevisiae sgs1 mutant, hits give high values
Outline: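 Relative growth inhibition, referenced to vehicle, was determined in a yeast strain with a defined alteration affecting DNA damage repair or cell cycle control after compound exposure.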

[14] = NCI Yeast Anticancer Drug Screen. Data for the mlh1 rad18 strain (AID 175); conditions: S. cerevisiae mlh1 rad18 strain growth inhibition, hits give high values
Outline: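 In this whole-cell yeast screen, a strain with altered DNA damage repair is challenged with compound, and its growth is measured against matched vehicle-treated controls.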

[15] = NCI Yeast Anticancer Drug Screen. Data for the rad18 strain (AID 177); conditions: S. cerevisiae rad18 mutant growth inhibition, hits give high values
Outline: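 Screen uses a yeast strain with a defined lesion in DNA damage repair; compound effect is read as loss of growth compared to untreated vehicle cultures.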

[16] = NCI Yeast Anticancer Drug Screen. Data for the mec2-1 strain (AID 157); conditions: S. cerevisiae mec2-1 strain, hits give high values
Outline: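 Test agents were screened against the mec2-1 yeast strain, with defined DNA repair or cell cycle alteration. Growth was scored as inhibition against vehicle-only controls.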

[17] = at 5.0 µM (retest, dose inferred, filed as 0.5)
[18] = at 50.0 µM (retest, dose inferred, filed as 5.0)

Measured: growth inhibition

CCOC(=O)COc1c(OC)cc(C2C3=C(COC3=O)Oc3cc4c(cc32)OCO4)cc1OC (stereo not drawn)
inactive: [1]; at 1.2 µM 2% | [1]; at 3.7 µM 1% | [1]; at 11.0 µM 0% | [1]; at 33.0 µM 8% | [1]; at 100.0 µM 23% | [2]; at 1.2 µM 1% | [2]; at 3.7 µM 2% | [2]; at 11.0 µM 4% | [2]; at 33.0 µM 3% | [2]; at 100.0 µM 6% | [3]; at 1.2 µM -2% | [3]; at 3.7 µM -16% | [3]; at 11.0 µM -22% | [3]; at 33.0 µM -11% | [3]; at 100.0 µM 15% | [4]; at 1.2 µM -3% | [4]; at 3.7 µM 2% | [4]; at 11.0 µM 0% | [4]; at 33.0 µM 16% | [4]; at 100.0 µM 8% | [5]; at 1.2 µM 1% | [5]; at 3.7 µM 0% | [5]; [17] -4% | [5]; at 11.0 µM 1% | [5]; at 33.0 µM 3% | [5]; [18] -1% | [5]; at 50.0 µM 2.85% | [5]; at 100.0 µM 8% | [6]; at 1.2 µM -3% | [6]; at 3.7 µM -3% | [6]; at 11.0 µM 0% | [6]; at 33.0 µM 4% | [6]; at 100.0 µM 15% | [7]; [17] -9% | [7]; [18] 19% | [7]; at 50.0 µM 14.7% | [8]; at 1.2 µM -2% | [8]; at 3.7 µM -3% | [8]; at 11.0 µM 5% | [8]; at 33.0 µM 2% | [8]; at 100.0 µM 10% | [9]; [17] -1% | [9]; [18] 29% | [10]; at 1.2 µM -4% | [10]; at 3.7 µM 0% | [10]; [17] -13% | [10]; at 11.0 µM 0% | [10]; at 33.0 µM 6% | [10]; [18] 19% | [10]; at 50.0 µM 28.2% | [10]; at 100.0 µM 13% | [11]; at 1.2 µM 0% | [11]; at 3.7 µM 0% | [11]; at 11.0 µM 1% | [11]; at 33.0 µM 3% | [11]; at 100.0 µM 12% | [12]; at 1.2 µM 1% | [12]; at 3.7 µM -1% | [12]; at 11.0 µM -1% | [12]; at 33.0 µM 2% | [12]; at 100.0 µM 12% | [13]; at 1.2 µM 0% | [13]; at 3.7 µM 2% | [13]; at 11.0 µM 1% | [13]; at 33.0 µM 9% | [13]; at 100.0 µM 28% | [14]; [17] -10% | [14]; [18] 49% | [14]; at 50.0 µM -4.55% | [15]; at 1.2 µM 0% | [15]; at 3.7 µM -2% | [15]; at 11.0 µM -11% | [15]; at 33.0 µM -2% | [15]; at 100.0 µM 3%
active: [9]; at 50.0 µM 71%

O=C(c1ccc([N+](=O)[O-])cc1)C1N=NCC1c1ccccc1 (stereo not drawn)
active: [10]; at 50.0 µM 71.8% | [10]; at 100.0 µM 75% | [13]; at 100.0 µM 78%
inactive: [1]; at 1.2 µM 2% | [1]; at 3.7 µM 5% | [1]; at 11.0 µM 6% | [1]; at 33.0 µM 7% | [1]; at 100.0 µM 45% | [2]; at 1.2 µM 2% | [2]; at 3.7 µM 1% | [2]; at 11.0 µM 4% | [2]; at 33.0 µM 1% | [2]; at 100.0 µM 9% | [3]; at 1.2 µM -2% | [3]; at 3.7 µM -3% | [3]; at 11.0 µM -2% | [3]; at 33.0 µM 9% | [3]; at 100.0 µM 37% | [4]; at 1.2 µM -4% | [4]; at 3.7 µM -2% | [4]; at 11.0 µM 0% | [4]; at 33.0 µM 19% | [4]; at 100.0 µM 62% | [5]; at 1.2 µM 4% | [5]; at 3.7 µM 4% | [5]; [17] 13% | [5]; at 11.0 µM 5% | [5]; at 33.0 µM 7% | [5]; [18] 11% | [5]; at 50.0 µM 31% | [5]; at 100.0 µM 34% | [16]; at 1.2 µM -2% | [16]; at 3.7 µM 1% | [16]; [17] 0% | [16]; at 11.0 µM 1% | [16]; at 33.0 µM 1% | [16]; [18] 22% | [16]; at 50.0 µM 20.8% | [16]; at 100.0 µM 45% | [7]; [17] 3% | [7]; [18] 27% | [7]; at 50.0 µM 59% | [8]; at 1.2 µM 0% | [8]; at 3.7 µM 2% | [8]; at 11.0 µM 4% | [8]; at 33.0 µM 9% | [8]; at 100.0 µM 54% | [9]; [17] 5% | [9]; [18] 27% | [9]; at 50.0 µM 55.6% | [10]; at 1.2 µM 0% | [10]; at 3.7 µM -3% | [10]; [17] -3% | [10]; at 11.0 µM 2% | [10]; at 33.0 µM 11% | [10]; [18] 30% | [11]; at 1.2 µM 0% | [11]; at 3.7 µM -1% | [11]; at 11.0 µM 1% | [11]; at 33.0 µM 4% | [11]; at 100.0 µM 64% | [12]; at 1.2 µM -1% | [12]; at 3.7 µM 0% | [12]; at 11.0 µM 3% | [12]; at 33.0 µM 5% | [12]; at 100.0 µM 64% | [13]; at 1.2 µM 0% | [13]; at 3.7 µM 1% | [13]; at 11.0 µM 3% | [13]; at 33.0 µM 13% | [14]; [17] -3% | [14]; [18] 35% | [14]; at 50.0 µM 42% | [15]; at 1.2 µM 2% | [15]; at 3.7 µM 0% | [15]; at 11.0 µM 7% | [15]; at 33.0 µM 1% | [15]; at 100.0 µM 40%
